Pf Dd2 growth = inhibitors of Plasmodium falciparum Dd2 growth; P. falciparum Dd2 growth, SYBR Green, 72 h; Potency, µM (highest dose often 28.9 µM), inactives show at the highest dose activity, negative = inhibition, most hits filed as inhibitors; hit rate 4.3% among 120,000; AID 1347417; active means well fitted inhibition curve with a large enough effect;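 further: plate controls were DMSO vehicle for no effect and reference drug for full effect; nearly all actives have a fitted effect of over 65% in size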
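Infected erythrocytes (Dd2, 0.3% parasitemia, 2.5% hematocrit final) are added to compound in RPMI-1640/Albumax II medium, grown 72 h at 37C in low oxygen, then lysed with saponin/Triton-X containing SYBR Green and read by fluorescence.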
Starred values were filed as active, the others as inactive; i = inactive; [ ] = another dose, or the depositor's remark. This is one part of a sample in which hits are shown more often than they occur. Potency means the concentration at half of the fitted maximal effect.

SMILES	Pf Dd2 growth
OCCc1ccc(Nc2cnc3ccc(-c4cccc(CO)c4)nn23)cc1	i
CN1C(=O)C2(CCN(C(=O)C3CCCC3)CC2)c2ccccc21	13%
O=C(NCc1cccc(Cl)c1)c1cc2n(n1)CC(c1ccc3c(c1)OCO3)OC2 (stereo not drawn)	-22%
Cc1nnc(N2CCC(C(=O)NCCc3ccccc3)CC2)c2nn(-c3ccccc3)c(C)c12	-16%
COc1ccc(C(C)NC(=O)COc2ccc(NC(C)=O)cn2)cc1 (stereo not drawn)	12%
c1ccc(Cn2cc(CN3CCCOCC3)c(-c3cc4ccccc4o3)n2)cc1	11µM*
O=C(NC1CCCCC1)c1ccc(CSc2nc3cccnc3n2Cc2cccc(F)c2)cc1	11µM*
Cc1cc(Cn2cc3c4c(cccc42)[C@H](CC(C)C)N[C@H](C(=O)NCc2ccc(C)o2)C3)no1	13µM*
Cc1nc([C@@H]2CN(C(=O)c3ccc(Cn4ccnc4)o3)C[C@H]2C(N)=O)n[nH]1	6%
O=C(Nc1ccc(Cl)cc1)N1CCn2c(nnc2C2CC2)C1	i
CC(C)(C)c1ccc(CSC2=Nc3ccccc3C3=NC(CC(=O)NCc4cccs4)C(=O)N23)cc1 (stereo not drawn)	i
CCc1ccc2oc(C(=O)Nc3nonc3CC)c(C)c2c1	-22%
CC(=O)N1C[C@@H](CO)[C@H](NC(=O)c2ccccc2)C1	-4%
CN1C(=O)CCC2(CNC(=O)c3nn(C)c4ccccc34)CCCC=C12 (stereo not drawn)	i
COC[C@@H]1CN(Cc2ccc(F)cc2F)C[C@H]1C(=O)NC1CC1	-29%
O=C1Nc2ccccc2C12CCN([S+](=O)([O-])c1ccsc1)CC2	-3%
O=C(C1CCC(=O)N(C2CCCCCC2)C1)N1Cc2ccccc2C1 (stereo not drawn)	-12%
Cc1cc(Cn2cc3c4c(cccc42)[C@H](CC(C)C)N[C@H](C(=O)NCc2ccccn2)C3)no1	13µM*
CCOc1ccc(CN2CCc3nc(N4CCN(c5ccccc5OC)CC4)ncc3C2)cc1OC	-23%
Cc1cnc(NC(=O)c2ccc3c(c2)OCCN(C2CCC2)C3)s1	i
COc1ccc(NC(=O)c2ccc3c(c2)OCCN(CCC(F)(F)F)C3)c(F)c1	-23%[44.1 µM]
Cc1cccc(C(=O)N2CCC3(CC2)OCC(C(=O)NC2CC2)N3C(=O)c2cccc(C)c2)c1 (stereo not drawn)	-26%
O=C(Nc1ccc(-c2nnc3n2CCCC3)cc1)c1ccc[nH]c1=O	-2%
Cc1nnc(NC(=O)CSc2nnc3c(n2)[nH]c2ccccc23)s1	-9%
COc1ccc([C@H]2C[C@@H](O)[C@@H](O)[C@@H]2NCc2cn(C)c3ccccc23)cc1	8.9µM*
SMILES	Pf Dd2 growth
COc1ccc(Nc2nc(-c3ccccc3)c3cc(Br)ccc3n2)cc1	-18%
COc1ccc(CCC(=O)NC2CCc3nn(C)c(=O)n3CC2)cc1OC (stereo not drawn)	11%
O=C(Nc1cccc(Cl)c1F)N1CCC(Oc2ncccc2C(=O)N2CCOCC2)C1 (stereo not drawn)	12%
Cc1ccc(-c2nnc(Nc3ccc(F)cc3)c3ccccc23)cc1S(=O)(=O)N1CCN(C)CC1	10µM*
Cn1cc(C(=O)N2CCN(c3cccc(Cl)c3)CC2)c(=O)c2cc(S(=O)(=O)N3CCCC3)ccc21	11%
CC(=O)N1CC2(CCN(C3COC3)C2)Cc2ccccc21 (stereo not drawn)	-9%[44.1 µM]
CCn1ccc(C(=O)N2CCCC(c3nn(C)c(=O)n3-c3ccccc3)C2)n1 (stereo not drawn)	7%
CCC(=O)N1CCC2(CC1)OCC(C(=O)NCC(C)C)N2C(=O)c1cccc(OC)c1 (stereo not drawn)	9%
COC(=O)CNC(=O)c1nc(-c2ccccc2OC)c2ccccn12	-16%
O=C(C[C@H]1NC(=O)c2ccccc2NC1=O)Nc1nnc(C2CCCO2)s1 (stereo partly drawn)	i
CCOCCOC1CCN(C(=O)c2n[nH]c3ccccc23)CC1	i
O=C1CC(c2ccccc2)N(Cc2ccc(C(F)(F)F)cc2)CCCCCN1 (stereo not drawn)	-13%
COC(=O)c1ccc(Nc2nnc(-c3ccc(C)c(S(=O)(=O)N4CCN(C)CC4)c3)c3ccccc23)cc1	1.6µM*
O=C(NC1C[C@H]2CC[C@@H](C1)N2C(=O)C1CCCC1)c1ccncc1 (stereo partly drawn)	28%
COc1ccnc(N2CC[C@H](c3nnc(-c4ccc(N(C)C)cc4)o3)C2)n1	i
O=C(c1cccc2[nH]ccc12)N1CCC(Cc2nncn2Cc2ccccc2)C1 (stereo not drawn)	-7%
O=c1[nH]c(C2CCCN(CC3CC3)C2)nn1-c1ccccc1 (stereo not drawn)	i
CC1CCN(c2nc3c(S(=O)(=O)c4ccccc4)nnn3c3ccsc23)CC1	10%
CNC(=O)c1cc(Nc2nnc(-c3ccc(O)cc3)c3ccccc23)ccc1OC	i
Cc1ccccc1NC(=O)COc1ccc(-c2nnc3n2CCCC3)cc1	11µM*
Cc1cc(F)ccc1NC(=O)c1sc2nc(-c3cccs3)ccc2c1N	-6%
Cc1ccc(-c2nonc2NC(=O)c2ccc(F)cc2)cc1C	32%
O=C(c1cncc(Br)c1)N1CCC(n2c(=O)[nH]c3ccccc32)CC1	i
O=C(c1ccc(F)cc1)N1CCCC(CN2CCOCC2)CC1 (stereo not drawn)	-19%
COc1ccc(-c2nc(C(C)C)nc3c2CCN(C(=O)Nc2ccccc2)CC3)cc1	5µM*
SMILES	Pf Dd2 growth
Cc1cnc(CC2CCN(S(=O)(=O)Cc3ccccc3)C2)n1C(C)C (stereo not drawn)	4.5µM*
CC(C)C1CN(C(=O)C(=O)c2ccco2)CCC(=O)N1CC1CC1 (stereo not drawn)	-1%
O=C(NCC(c1cccnc1)N1CCOCC1)C(=O)Nc1ccc(Cl)cc1 (stereo not drawn)	-14%
CC(C)(C)c1ccc2c(c1)N(CC(=O)NCCCN1CCN(c3ccccc3F)CC1)C(=O)CO2	0%
Cc1c(CC(=O)N2CCC(C#N)CC2)c2c(n1Cc1ccccc1)CCCC2=O	-22%
O=C(Nc1cccc(C(F)(F)F)c1)c1ccc2snnc2c1	51%
CC1CCN(c2ccc(NC(=O)c3cccc(Cl)c3)cc2C(=O)O)CC1	3%
COCCN1Cc2[nH]nc(-c3ccsc3)c2CC1=O	1%[44.1 µM]
COc1ccnc(-c2nnc3ccc(NC4CCOCC4)nn23)c1	i
Cc1ccccc1CN1C(=O)c2ccccc2Sc2ccc(C(=O)N3CCCC3)cc21	-17%
N[C@@H]1CC[C@H](C(=O)NCc2csc(N3CCCC3)n2)C1	11µM*
CCOc1ccccc1CNC(=O)c1cc2cn(C3CCCC3)cc2s1	13µM*
Cc1cc(NC(=O)CCc2nc3cccnc3n2Cc2cccs2)ccc1Br	85%[5.79 µM]
COc1ccc(NC(=O)c2nnn(CC(=O)Nc3c(C)cc(C)cc3C)c2N)cc1OC	34%
CC(=O)c1ccc(NC(=O)N[C@H]2CO[C@H]3[C@@H]2OC[C@@H]3Nc2nccc(C(C)(C)C)n2)cc1	5%
CC1(c2ccccc2)N(Cc2cccnc2)C(=O)OC12CCN(C(=O)c1ccc(Oc3ccccc3)cc1)CC2 (stereo not drawn)	6.3µM*

Screening results (PubChem)
